A short description of this test: binders of probe aFSTL3 on microarray, primary screen, stem cell growth factor project, biochemical, small-molecule microarray, fluorescence 635/667 (AID 1064).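 Further: measures binding of the biotinylated anti-FSTL3 antibody to printed compounds.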 The following applies: higher = more signal.
`CC1CC/C=C\[C@H]2OC34C=CCN(C(C)(C)C)C(=O)[C@H]3N(CCCCCO)C(=O)[C@@H]4C2C(=O)O1` (some centres not stated): the composite z-score was -0.108.

Turning to `COc1cc(NN2C(C(O)c3cc(OC)c(OC)c(OC)c3)C=CC3C(=O)N(C)C(=O)C32)cc(OC)c1OC` (configuration not stated), the composite z-score is -0.0324.

Molecule `[N-]=[N+]=NCc1ccccc1[C@H]1OC(c2ccc(OCCCO)cc2)=N[C@@]1(Cc1ccccc1N=[N+]=[N-])C(=O)NCC(O)CO` (some centres not stated) showed a composite z-score of -0.0235.

`C=C(COC)/C(=C/C[C@H](OC(=O)c1ccncc1)c1ccccc1OCCO)c1cc(C(=O)OC)ccc1OC` gave a composite z-score of -0.457.

Regarding `CC(C)=C1C(=O)C(c2ccccc2)=C2CN3C(=O)N(CCc4ccccc4)C(=O)[C@]3(Cc3ccc(C(F)(F)F)cc3)[C@H]21`, the composite z-score turned out to be 1.11.

Turning to `NCCCCCCNC(=O)[C@@H]1C[C@@H]2C(=O)N[C@@H](CCCCN)C(=O)N2[C@@H]1c1ccc(O)cc1`, the composite z-score stood at 0.208.

As for `CC(C)[Si](C#CCCCC#N)(O[C@H](c1ccccc1)c1cn(Cc2ccccc2)nn1)C(C)C`, the composite z-score was -0.281.

Consider `CC(C)c1ccc(NN2C(C(O)c3ccc(C#N)cc3)C=CC3C(=O)N(c4ccccc4)C(=O)C32)cc1` (configuration not stated), for which the composite z-score came out at 0.546.

In the case of `COC(=O)[C@]1(CCS(=O)(=O)c2ccccc2)N=C(c2ccc(OCCCO)cc2)O[C@@H]1c1ccccc1N=[N+]=[N-]`, the composite z-score was 0.48.

As to `C=C[C@H](C)[C@H](OC(=O)Nc1ccc(SC)cc1)c1ccc(OCCO)cc1`, the composite z-score is -0.0439.

Molecule `Cc1ccc(S[C@]2(C(=O)NCC(F)(F)F)CC(=O)N(Cc3cc(C(F)(F)F)cc(C(F)(F)F)c3)[C@@H]2c2ccc(CO)cc2)cc1` came in with a composite z-score of -0.26.

`O=C1OCCC=C[C@H]2OC34C=CCN(c5ccc6ccccc6c5)C(=O)[C@H]3N(CCCO)C(=O)[C@@H]4C12` (some centres not stated) came in with a composite z-score of 0.796.

These data come from PubChem BioAssay.
